PubChem BioAssay (NCI)
Values joined by “and” are separate entries in the source; they are usually repeats but may differ in a detail not shown here. Equal entries are not always repeated. About 83,000 compounds went through this panel and 20% of them were active in at least one assay; those are over-represented in the sample as a whole.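 Interpretation: 100, growth as untreated; towards 0, rising growth inhibition; 0, no net growth; 0 to -100, cell death. Compounds scoring below 10 were considered active.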 Values without a mark were called inactive. Active and inactive are the calls of the source.

The compounds below were run on MDA-MB-468 breast (assay: NCI-60 one-dose screen, 48 h (100 = growth as untreated, 0 = no growth, -100 = all killed)). Conditions: 10 µM unless noted.

Structure (SMILES) | growth
C#Cc1nc(C2=C(C)C(OC(=O)CCC(=O)O)CC2)cs1 (stereo not given) | 99.6%
Cl.Fc1c[c-]c(-c2ccccn2)c(F)c1.[Pt].c1ccc(P(c2ccccc2)C([PH+](c2ccccc2)c2ccccc2)[PH+](c2ccccc2)c2ccccc2)cc1 | -4.27% (active)
Nc1nc(N)c2nc(CNc3ccc(C(=O)NC(CCC(=O)O)C(=O)O)cc3)cnc2n1 (stereo not given) | 13.1% and 12%
Cc1ccccc1NC(=O)c1sc2nc(C)c(C(C)O)cc2c1N (stereo not given) | 39.5%
N#Cc1ccc(NC(=O)Nc2nc3ccc(OC(F)(F)F)cc3s2)cc1 | -2.64% (active)
CC(=O)Nc1cc(F)cc(-c2ccc3[nH]cc(-c4ccccc4)c3n2)c1 | -21.9% (active)
Cc1nc2ccccc2c(C(=O)O)c1O | 99.9%
CCN(CC)CCCN1C(=O)c2c(c(C)c3c(oc4ccc(OC)cc43)c2C)C1=O | 103%
Cc1cccc2c1S/C(=C/c1ccc([N+](=O)[O-])cc1)C2=O | 112%
c1cc(CNCCNCc2ccncc2)ccn1 | 104%
c1ccc2c(c1)oc1cc3c(cc12)nnc1cccn13 | 108%
CC(=O)Nc1ccc(S(=O)(=O)N/N=C\c2ccc(Cl)c(Cl)c2)cc1 | 100%
C#C[C@]1(O)CC[C@H]2[C@@H]3CC=C4c5sc(Nc6ccc(C)cn6)nc5CC[C@]4(C)[C@H]3CC[C@@]21C | -23.1% (active)
CN1CCN(c2cc(F)c(NC3=C(Cl)C(=O)c4ncccc4C3=O)c(F)c2)CC1 | -73.9% (active)
Nc1ncnc2c1ncn2C1CC(O)C(CO)O1 (stereo not given) | 113% and 99.9%
COC(=O)c1nc(=S)[nH]c(C(=O)OC)c1C(=O)c1ccc(OC)cc1 | 94.7%
COC(=O)[C@@]12CC[C@@H](C)[C@]3(C[C@@H](c4ccoc4)OC3=O)[C@H]1CC[C@@H]1O[C@@]12C | 106%
O=C(CSc1nnc(-c2ccc(Cl)cc2)n1-c1ccccc1)Nc1ccc(Cl)cc1 | 4.06% (active)
COc1cc(OCc2cccc(Br)c2C)cc(OC)c1C=O | 20.8%
CCCCN(CC)CCCCCCCCCCN1CCCc2cc(OC)ccc21 | 40.8%
COc1ccc(/C=C/c2c(C(=O)/C=C/c3ccc(C(F)(F)F)cc3)c(C)nc3ccccc23)cc1 | -54.5% (active)
FC(F)(F)c1ccc(-c2cn3nc(-c4c[nH]c5ccc(Br)cc45)sc3n2)cc1 | 103%
NC[C@@H]1O[C@H](O[C@@H]2[C@@H](CO)OC(O[C@@H]3[C@@H](O)[C@H](N)C[C@H](N)[C@H]3OC3O[C@H](CN)[C@@H](O)[C@H](O)[C@H]3N)[C@@H]2O)[C@H](N)[C@@H](O)[C@@H]1O (stereo not given in full) | 110%
O=C1c2cccc3c(-c4ccc5c(c4)ncn5C4CCCCC4)ccc(c23)C(=O)N1c1nc2ccccc2s1 | 92%
CC(C)N(CCOc1cccc(-c2nc3sccn3c2-c2ccnc(S(C)(=O)=O)n2)c1)C(C)C | -2.25% (active)
